Source: PubChem BioAssay (NCI)
About 79,000 compounds went through this panel and 15% of them were active in at least one assay; those are over-represented in the sample as a whole. Unmarked numbers belong to inactive results. Active and inactive are the calls of the source. No stated cut-off is given here; in the data, active means growth inhibition above about 70%; inactive means the rest.

Assay: NCI Yeast Anticancer Drug Screen. Data for the rad14 strain (AID 159);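 further: 0% = growth of vehicle-treated control cultures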
Details: S. cerevisiae rad14 strain growth inhibition, hits give high values
Method: Growth inhibition of yeast strains with defined genetic alterations is measured as a screen for potential anti-cancer activity. Selected strains with alterations in DNA damage repair or cell cycle control were exposed to compounds and growth inhibition was measured relative to vehicle treated controls. The strain used in this assay is rad14

Row | Compound | growth inhibition (at 1.2 µM) | growth inhibition (at 3.7 µM) | growth inhibition (at 11.0 µM) | growth inhibition (at 33.0 µM) | growth inhibition (at 100.0 µM)
1 | Oc1ccccc1N=Cc1ccc(Cl)cc1 | 5% | 5% | 11% | 20% | 34%
2 | Cc1cc(Cl)nc2nc(Cl)c(N)cc12 | 1% | 2% | 1% | 28% | 78% (active)
3 | CCN(CC)CC(O)c1cc(-c2ccc(Cl)cc2)nc2c(-c3ccccc3)cccc12 (stereo not given) | -2% | 4% | 99% (active) | 98% (active) | 95% (active)
4 | CN(C)Cc1cccc(CN(C)C)[c]1[Sn]([Br])([c]1ccccc1)[c]1ccccc1 | -3% | 17% | 27% | 78% (active) | 97% (active)
5 | CCN(CC)N=Nc1c(C(N)=O)n[nH]c1C | -2% | 1% | 0% | 3% | 23%
6 | On1cnc(=S)c2[nH]cnc21 | -32% | -26% | -34% | -28% | -14%
7 | Nc1cc(F)cc2c1-c1ccc(F)cc1C2 | 4% | 5% | 9% | 27% | 94% (active)
8 | O=c1ccc(N=Nc2ccccc2)ccc1O | 1% | 91% (active) | 98% (active) | 99% (active) | 99% (active)
